Screening data as filed in PubChem.
TEAD-YAP block – TEAD-YAP interaction inhibition; 640,000 tested, 1.4% active; inhibition, % at 9.12 µM; HEK-TIYL cells, TEAD-Gal4/YAP UAS-luciferase luminescence; AID 1259422; in the data active = inhibition above about 32%;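 also: 0% = median of test compound wells and 100% = reference inhibitor wells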
FBW7 activator – activators of human E3 ligase FBW7 | Q969H0 | AlphaScreen FBW7–phospho-cyclin E peptide binding, activator screen | normalized activity (activation), % at 26.1 µM | 650,000 tested, 0.13% active; in the data active = normalized activity above about 1.9%;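 also: purified mutant Fbw7 with reduced substrate affinity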
MITF inh – inhibitors of human MITF | AlphaScreen MITF homodimerization, bead proximity signal | inhibition, % at 2.6 µM | O75030 | 650,000 tested, 0.91% active; in the data active = inhibition above about 50%;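 also: 0% = vehicle wells with protein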
Target sequence (O75030 whole entry, looked up): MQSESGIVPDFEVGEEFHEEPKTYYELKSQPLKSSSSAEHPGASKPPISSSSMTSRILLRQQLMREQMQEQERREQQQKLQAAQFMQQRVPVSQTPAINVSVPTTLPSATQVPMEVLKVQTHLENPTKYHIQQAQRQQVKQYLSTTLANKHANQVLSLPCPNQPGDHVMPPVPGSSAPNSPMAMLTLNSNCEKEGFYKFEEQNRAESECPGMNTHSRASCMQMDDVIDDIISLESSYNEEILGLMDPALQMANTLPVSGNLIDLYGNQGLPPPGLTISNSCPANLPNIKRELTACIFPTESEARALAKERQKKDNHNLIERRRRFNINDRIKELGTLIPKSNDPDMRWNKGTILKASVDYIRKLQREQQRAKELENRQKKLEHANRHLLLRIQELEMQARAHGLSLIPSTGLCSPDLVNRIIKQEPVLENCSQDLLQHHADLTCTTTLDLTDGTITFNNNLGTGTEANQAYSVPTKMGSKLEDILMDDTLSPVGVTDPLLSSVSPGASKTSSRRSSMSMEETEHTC
GPR151 ag – human GPR151 activation; PathHunter beta-arrestin GPR151 cells, luminescence; activation, % at 11.2 µM; 650,000 tested, 1% active; AID 1508602; in the data active = activation above about 4.9%;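 also: 0% = median of compound wells and 100% = cells with positive control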
GPR151 confirm – confirmation of human GPR151 activators; shares compounds with GPR151 ag; activation, % at 11.2 µM; 6,700 tested, under 10 active; GPR151 PathHunter beta-arrestin cells, luminescence, 90 min; % of EA-reagent control over plate median; AID 1508609;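 active = mean percent activation across replicates above the confirmation screen cutoff of 4.91%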
GPR119 ag – activates human GPR119 in a GPR151 counter-screen | 6,700 tested, 0.3% active | shares compounds with GPR151 ag | activation, % at 11.2 µM | GPR119 PathHunter beta-arrestin cells, luminescence, 90 min; 0 = compound-well median, 100 = enzyme-acceptor control;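 active = mean percent activation in the counterscreen above 29.09%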;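 also: counterscreen on off-target GPR119 to flag nonselective hits from the GPR151 activator screen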
Numbers without * were called inactive; / = not tested or not shown; ! = not confirmed by another sample. Only some compounds are listed: those with a hit (about 3.4% of all), similar ones and a draw of the others.

SMILES | TEAD-YAP block | FBW7 activator | MITF inh | GPR151 ag | GPR151 confirm | GPR119 ag
CCOC(=O)c1[nH]c(C)c(C(=O)Nc2ccc(C)c(C)c2)c1C | 3.8 | -0.2 | -6.3 | 5.0* | 0.4 | 3.7
Cc1oc2cc(OCC(=O)O)ccc2c(=O)c1Oc1ccc(C(=O)O)cc1 | -16.1 | -0.2 | -0.1 | 0.4 | / | /
O=[N+]([O-])c1ccc(N2CCN(c3ncnc4c3c(-c3ccccc3)cn4-c3ccc(Br)cc3)CC2)cc1 | -1.8 | -0.1 | -2.2 | 5.0* | 0.5 | 0.3
CCCCn1c(SCC(=O)N2CCCC2)nnc1-c1ccncc1 | 4.0 | 0.0 | 2.4 | -1.3 | / | /
Cc1nn(C)c(C)c1-c1cccc(C(=O)Nc2ccc(Oc3ccccc3)cc2)n1 | -8.2 | -0.1 | -1.3 | 0.7 | / | /
Cc1cnc(-c2ccc(C(=O)NC3CC3)cc2)nc1NCCCN1CCCC1=O | 3.7 | -0.1 | 10.6 | 5.2* | 0.7 | 4.8
CC1(C)Oc2ccc(C(=O)NC3CC3)cc2N(Cc2c(F)cccc2Cl)C1=O | 15.2 | 0.2 | -16.8 | 4.5 | / | /
CN=C1S/C(=C\c2cc3c(cc2Br)OCO3)C(=O)N1C | 6.1 | -0.1 | 5.7 | 0.8 | / | /
COc1cc2[nH]c(=S)nc(NCC(OC)OC)c2cc1OC | 1.6 | 0.5 | 24.8 | 5.5* | 0.0 | 0.2
Cc1ccc(-n2c(C)nc3ccc(-c4ccc5nc(C)n(-c6ccc(C)c(C)c6)c(=O)c5c4)cc3c2=O)cc1C | 9.7 | -0.3 | 7.5 | 0.1 | / | /
CC/C(C)=N/NC(=O)c1cccc([N+](=O)[O-])c1 | -3.0 | -0.1 | -8.0 | 0.5 | / | /
c1ccc(Nc2ncnc3nc(N4CCc5ccccc5C4)[nH]c23)cc1 | -3.7 | -0.2 | 6.5 | 6.0* | -0.4 | 0.8
COc1ccc(O)c(C2=Nc3ccccc3N=C(c3cccc(Br)c3)C2)c1 | -66.7 | 0.1 | 7.4 | 5.5* | -0.1 | 5.8
Cc1ccc([N+](=O)[O-])cc1S(=O)(=O)Nc1cccc(-c2cn3cccnc3n2)c1 | -6.0 | -0.1 | 2.9 | 6.1* | 0.0 | 11.7
COc1cccc(-c2cn3c4c(=O)n(C)c(=O)n(C)c4nc3n2-c2cccc(C)c2)c1 | -3.2 | 0.0 | 9.2 | 0.5 | / | /
CC1CCN(CCCC(=O)c2ccc(F)cc2)CC1 | 6.8 | 0.4 | 10.3 | 0.1 | / | /
CC(C)(C)NC(=O)Cn1nc(C(=O)O)c2ccccc2c1=O | -7.4 | -0.2 | -7.2 | 5.9* | -1.2 | -11.6
COc1ccc(N(CCCN2C(=O)c3cccc4cccc(c34)C2=O)C(=O)c2cc(Cl)cc(Cl)c2)cc1 | 4.3 | -0.1 | -1.6 | -1.1 | / | /
COCCCNC(=O)c1cc2c(=O)n3cccc(C)c3nc2n(CCOC)c1=N | 4.9 | 0.0 | 27.4 | 6.6* | 0.2 | -1.3
CC(=O)Nc1nnc(COc2ccc(Br)cc2)s1 | -18.4 | -0.2 | 12.2 | 7.9* | -0.2 | -5.7
O=C(c1ccncc1)N1CCC(Oc2ccc(Cl)cn2)CC1 | 7.7 | 0.8 | 13.1 | -0.2 | / | /
CNC(=O)c1cc(F)ccc1Nc1cc(Nc2cccc(OC)c2)ncc1C(F)(F)F | 14.2 | -0.1 | -10.3 | 9.3* | 0.5 | -1.4
CCOC(=O)C1(CCCc2ccccc2)CCN(C(=O)CSc2ncccn2)CC1 | -8.4 | 0.3 | -5.2 | -0.6 | / | /
O=C(COc1ccc(F)cc1Br)Nc1cc(Cl)ccc1N1CCOCC1 | -16.6 | 1.4 | 12.5 | -0.8 | / | /
Cc1[nH]c2ccccc2c1C(=O)COC(=O)CNC(=O)c1ccc(Br)o1 | -1.2 | 0.0 | -11.5 | 4.4 | / | /
SMILES | TEAD-YAP block | FBW7 activator | MITF inh | GPR151 ag | GPR151 confirm | GPR119 ag
CCNC(=O)N1CCN(Cc2nc3ccccc3[nH]2)CC1 | -2.2 | 0.1 | 8.1 | -1.3 | / | /
CCC(=O)N1CCC[C@@H]2CN(C(=O)/C=C/c3cccs3)CC[C@H]21 | -17.3 | 0.1 | -1.8 | 5.6* | 0.4 | -2.4
COc1ccc(S(=O)(=O)NCC2CCCN(C(=O)c3sccc3C)C2)cc1 (stereo unspecified) | 17.2 | 0.2 | -10.4 | 5.5* | 1.4 | 8.3
CC1CCCC(C)N1c1nnc(NC(=O)Nc2ccc(F)cc2)s1 (stereo unspecified) | -22.9 | 0.2 | 4.0 | 5.3* | -0.1 | -11.7
Cc1ccc(OCCN2CCOCC2)c(Cl)c1 | -4.2 | -0.1 | -7.2 | 1.7 | / | /
CC(=O)Cn1c(=O)c2c(nc3n(-c4ccccc4C)c(C)c(C)n23)n(C)c1=O | 4.7 | 0.1 | 18.4 | 5.5* | -0.6 | -1.2
COc1cc(/C=N/Nc2ncnc3nc[nH]c23)cc(OC)c1OC | -6.8 | 0.0 | 1.4 | -1.1 | / | /
CCCNC(=O)C(=O)NCCc1ccc(OC)c(OC)c1 | 3.8 | -0.1 | 2.7 | 6.2* | 0.2 | -6.7
CCOC(=O)c1cnc2c(OC)cccc2c1NCCc1ccccc1 | -0.2 | 0.1 | -4.5 | -0.4 | / | /
COCCCNC(=O)c1ccc(CNc2nc(=S)[nH]c3ccccc23)cc1 | -6.2 | -0.1 | -1.6 | 5.9* | -0.1 | 9.6
COc1ccc(Cl)cc1C1=N/C(=C/c2ccc(C(C)(C)C)cc2)C(=O)O1 | 12.4 | 0.1 | -2.4 | 1.3 | / | /
O=C(c1cnn2c(C(F)(F)F)cc(-c3ccc(Br)cc3)nc12)N1CCc2ccccc2C1 | 9.7 | 0.0 | -0.3 | 1.3 | / | /
CC(=O)N(CC(C)C)c1nnc(-c2cccnc2)s1 | -15.9 | 0.0 | -3.6 | 4.7 | / | /
Cc1c(C(=O)Nc2cc(Sc3ccc(F)cc3)cc([N+](=O)[O-])c2)sc2ncn(Cc3ccccc3F)c(=O)c12 | 5.4 | 0.3 | 18.8 | 5.1* | 2.0 | 12.1
CCOc1ccc(C(=O)N2CCc3cc(OC)c(OC)cc3C2COc2ccc(C(=O)OC)cc2)cc1OCC (stereo unspecified) | -7.2 | 0.2 | 3.2 | 20.2* | -0.5 | -0.2
CCCCC(=O)NC(c1ccccc1)c1ccc2cccnc2c1O (stereo unspecified) | 9.3 | -0.6 | 41.1 | -1.6 | / | /
O=C(Nc1ccccc1C(=O)O)c1cc(S(=O)(=O)N2CCOCC2)ccc1Cl | 7.0 | 0.0 | -6.4 | 0.8 | / | /
CCc1ccc(OCC(=O)NCc2ccccc2OC)cc1 | 3.4 | 0.3 | 8.0 | 5.1* | -0.5 | -5.2
COc1ccc(C2CC(C(F)(F)F)n3nc(C(=O)Nc4cccc(O)c4)cc3N2)cc1 (stereo unspecified) | 1.9 | 0.1 | 14.3 | 5.8* | 0.3 | 11.8
CCCOc1ccc(C(CC(=O)O)NC(=O)COc2ccccc2OC)cc1 (stereo unspecified) | 9.3 | 0.2 | 3.0 | 0.6 | / | /
Cc1ccc(N2CCOCC2)cc1 | 3.6 | -0.1 | 11.0 | 0.6 | / | /
OCCN(Cc1ccccc1)Cc1ccccc1Cl | -1.4 | 0.5 | 13.6 | 0.2 | / | /
COC(=O)C1=C(C(=O)OC)SC2(S1)C(C(=O)OC)=C(C(=O)OC)SC1=C2c2cc(C)c(C)cc2NC1(C)C | 4.4 | -1.7 | 19.0 | 5.8* | 0.7 | 11.7
N#Cc1c(NC(=O)CN2CCN(c3ccccc3F)CC2)sc2c1CCCC2 | -15.8 | -0.1 | -4.1 | 6.6* | 0.4 | 8.2
